Source: PubChem BioAssay
Activity calls are given as the source filed them.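 Rule for the calls: active = calcium signal rise more than 3 SD above the low-dose agonist control mean, in both duplicate plates and the primary screen; inactive = the rest.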

test: nonspecific potentiation of DAMGO calcium response – cell-based, HEK293 mu-opioid receptor line, counter-screen for TRPC4 allosteric potentiator project, confirmation (AID 449724); conditions: HEK293 mu-opioid receptor cells, Fluo-4 calcium flux, at 10 µM, compound added before EC20 DAMGO stimulus;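 note: HEK293 cells carrying mu-opioid receptor only with no TRPC4 channel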

SMILES | outcome
CCCc1nc2oc3c(NCCCN(C)C)ncnc3c2c2c1CCCC2 | inactive
O=C(/C=C/c1ccc(Cl)cc1)N(Cc1ccccc1)C1CCS(=O)(=O)C1 (configuration not stated) | inactive
COc1ccc(NS(=O)(=O)c2ccc3ccccc3c2)c2ncccc12 | inactive
CN(C)S(=O)(=O)N1CCC(CCCC2CCN(S(=O)(=O)N(C)C)CC2)CC1 | inactive
COc1cc(C2(c3ccc(O)c(OC)c3)C(=O)Nc3c(C)cc(Br)cc32)ccc1O | inactive
COC(=O)C(CC(=O)Nc1cc(C)ccc1C)Nc1ccccc1OC (configuration not stated) | inactive
CC(C)CCc1noc(CN2CCN(c3ccc(Cl)cn3)CC2)n1 | inactive
Cc1cc(OCCN2CCCC2)ccc1[N+](=O)[O-] | inactive
CSc1ccc(S(=O)(=O)NCC(=O)OCC(=O)N(C)Cc2ccccc2)cc1[N+](=O)[O-] | inactive
O=C(COC(=O)c1ccccc1C(=O)N1CCN(c2ccccc2)CC1)Nc1ccc(F)cc1 | inactive
CCCCCCCCCC[n+]1cccc2c3ccccc3ccc21 | inactive
Cc1nn(-c2cc(C(F)(F)F)ccc2Cl)c2nc(C(Cl)(Cl)Cl)[nH]c(=O)c12 | inactive
Cc1cc2oc(C(=O)N(Cc3cccs3)C3CCS(=O)(=O)C3)cc(=O)c2cc1Cl (configuration not stated) | inactive
CN(C)CCCN(C(=O)CCc1ccccc1)c1nc2ccc(F)cc2s1 | inactive
Cc1ccc(C(=O)O)cc1N=Cc1cc(Br)cc(Br)c1O | inactive
N=c1c2c3c(sc2ncn1Cc1ccccc1)CCCC3 | inactive
Cn1c2ccccc2c(=O)c2c(=O)n(-c3ccccc3)c(-c3ccc(C(C)(C)C)cc3)nc21 | inactive
